Data from PubChem BioAssay (NCATS).
Values joined by “and” are separate entries in the source; they are usually repeats but may differ in a detail not shown here. Identical values can stand only once. Inconclusive results are not listed. Active and inactive are the calls of the source. Unless noted, calls come from the whole dose curve; as a rule, active = well fitted curve in the direction sought with a large enough effect; inconclusive = small, poorly fitted or top-dose-only effect, or another doubt; inactive = no such curve, though single readings can be large; an effect the other way counts as inactive or inconclusive.

Experiments:
WaGa = assay: qHTS assay to identify novel small-molecules to repurpose for Merkel cell carcinoma treatment (AID 1296009); settings: MCC and control cell lines, CellTiter-Glo viability, 72 h; series mostly up to 46 µM; note: nearly all actives have a fitted effect of over 60% in size; note: potency is the fitted concentration of half-maximal effect
Method in brief: (§1)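 Cells were incubated with compound for 72 hr at 37 degree celsius before CellTiter-Glo addition. Luminescence was normalized with no-cell wells as full cytotoxicity and DMSO as baseline.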

[1] = Drug repurposing screens with cells derived from glioblastoma tumor samples (AID 1345199); settings: GBM patient neurospheres viability, ATP luminescence, 48 h; note: nearly all actives have a fitted effect of over 40% in size; note: potency is the fitted concentration of half-maximal effect; for activity, negative = cell killing: % is set by controls: 0 for no effect and ±100 for the full control effect
Method in brief: (§2)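 Four patient lines of CD133+ GBM neurospheres were screened at several concentrations; hits were retested in those lines plus three slower-growing GBM lines, using 48-hour treatment and ATP-based viability.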

astro = assay: as above; settings: viability, ATP luminescence, 48 h; series mostly up to 45.9 µM
Method in brief: as §2

C33A = assay: Primary qHTS to identify gynecologic anti-cancer compounds using libraries of approved drugs and bioactive compounds (AID 1345084); settings: Gynecologic cancer cell panel viability, ATPlite luminescence, 48 h; series mostly up to 57.5 µM; note: nearly all actives have a fitted effect of over 55% in size; note: potency is the fitted concentration of half-maximal effect
Method in brief: (§3)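 Five-concentration response, 48 h; readout is ATP-driven luciferase luminescence.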

CAOV3 = assay: as above; settings: Gynecologic cancer cell panel viability, ATPlite luminescence, 48 h; series mostly up to 57.5 µM
Method in brief: as §3

CASKI = assay: as above; settings: Gynecologic cancer cell panel viability, ATPlite luminescence, 48 h; series mostly up to 57.5 µM
Method in brief: as §3

Es-2 = assay: as above; settings: Gynecologic cancer cell panel viability, ATPlite luminescence, 48 h; series mostly up to 57.5 µM
Method in brief: as §3

HeLa = assay: as above; settings: Gynecologic cancer cell panel viability, ATPlite luminescence, 48 h; series mostly up to 57.5 µM
Method in brief: as §3

Hek293T = assay: as above; settings: Gynecologic cancer cell panel viability, ATPlite luminescence, 48 h, control line for the selectivity index; series mostly up to 57.5 µM
Method in brief: as §3

JEG-3 = assay: as above; settings: Gynecologic cancer cell panel viability, ATPlite luminescence, 48 h; series mostly up to 57.5 µM
Method in brief: as §3

PA-1 = assay: as above; settings: Gynecologic cancer cell panel viability, ATPlite luminescence, 48 h; series mostly up to 57.5 µM
Method in brief: as §3

SKOV3 = assay: as above; settings: Gynecologic cancer cell panel viability, ATPlite luminescence, 48 h; series mostly up to 57.5 µM
Method in brief: as §3

Tov-21-G = assay: as above; settings: Gynecologic cancer cell panel viability, ATPlite luminescence, 48 h; series mostly up to 57.5 µM
Method in brief: as §3

Tov112D = assay: as above; settings: Gynecologic cancer cell panel viability, ATPlite luminescence, 48 h; series mostly up to 57.5 µM
Method in brief: as §3

OV90 = assay: as above; settings: Gynecologic cancer cell panel viability, ATPlite luminescence, 48 h; series mostly up to 57.5 µM
Method in brief: as §3

UISO = assay: qHTS assay to identify novel small-molecules to repurpose for Merkel cell carcinoma treatment (AID 1296009); settings: MCC and control cell lines, CellTiter-Glo viability, 72 h; series mostly up to 46 µM; note: nearly all actives have a fitted effect of over 60% in size; note: potency is the fitted concentration of half-maximal effect
Method in brief: as §1

[2] = target: Nuclear receptor subfamily 1 group I member 2 (Rattus norvegicus) (UniProt Q9R1A7); assay: qHTS assay for small molecule activators of the rat pregnane X receptor (rPXR) signaling pathway (AID 651751; call rule not given here; note: 0% is about no effect); settings: rPXR reporter cells, luciferase (One-Glo), 24 h
Sequence of Nuclear receptor subfamily 1 group I member 2 (Rattus norvegicus) (Q9R1A7 whole entry, looked up): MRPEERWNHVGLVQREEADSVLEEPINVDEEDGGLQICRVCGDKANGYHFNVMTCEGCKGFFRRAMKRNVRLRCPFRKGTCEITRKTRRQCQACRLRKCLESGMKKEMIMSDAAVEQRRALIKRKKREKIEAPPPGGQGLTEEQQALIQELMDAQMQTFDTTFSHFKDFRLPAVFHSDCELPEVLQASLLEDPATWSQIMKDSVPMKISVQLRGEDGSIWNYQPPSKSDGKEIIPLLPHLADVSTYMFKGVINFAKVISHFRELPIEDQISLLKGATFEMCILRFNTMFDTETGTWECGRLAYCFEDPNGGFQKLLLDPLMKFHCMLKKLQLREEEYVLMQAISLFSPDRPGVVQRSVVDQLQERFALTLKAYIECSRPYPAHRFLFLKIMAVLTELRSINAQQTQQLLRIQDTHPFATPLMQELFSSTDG

[3] = at 45.9 µM (top of the series), tumour line B
[4] = at 45.9 µM (top of the series), tumour line D
[5] = at 46 µM (top of the series), tumour line A
[6] = at 46.1 µM (top of the series), tumour line C

CC(C)C[C@H](NC(=O)CNC(=O)[C@H](Cc1ccc(O)cc1)NC(=O)[C@H](CO)NC(=O)[C@H](Cc1c[nH]c2ccccc12)NC(=O)[C@H](Cc1cnc[nH]1)NC(=O)[C@@H]1CCC(=O)N1)C(=O)N[C@@H](CCCN=C(N)N)C(=O)N1CCC[C@H]1C(=O)NCC(N)=O (stereo in doubt)
inactive: Potency (WaGa) | activity, negative = cell killing [1, 3] -6.26% | activity, negative = cell killing [1, 4] 6.77% | activity, negative = cell killing [1, 5] -26% | activity, negative = cell killing [1, 6] -6.29% | Potency (astro)

CN1CCC(N(Cc2cccs2)c2ccccc2)CC1
inactive: Potency (WaGa) | Potency (C33A) | Potency (CAOV3) | Potency (CASKI) | Potency (Es-2) | Potency (HeLa) | Potency (Hek293T) | Potency (JEG-3) | Potency (PA-1) | Potency (SKOV3) | Potency (Tov-21-G) | Potency (Tov112D) | activity, negative = cell killing [1, 3] -22.4% | Potency (astro)
active: Potency ([1]; tumour line A) 10 µM

CC(C)N(CCC(=O)c1ccc2ccccc2c1)Cc1ccccc1
inactive: Potency (C33A) | Potency (CAOV3) | Potency (CASKI) | Potency (Es-2) | Potency (HeLa) | Potency (Hek293T) | Potency (JEG-3) | Potency (OV90) | Potency (PA-1) | Potency (SKOV3) | Potency (Tov-21-G) | Potency (Tov112D)

Nc1ccc2c(c1)CN1C(=O)c3ccccc3C1=N2
active: Potency (CASKI) 6.31 µM | Potency (Es-2) 10 µM | Potency (JEG-3) 11.2 µM | Potency (SKOV3) 7.94 µM | Potency (Tov-21-G) 10 µM
inactive: Potency (UISO)

O=C1Cc2cc(Cl)ccc2N1
inactive: Potency (WaGa) | Potency (C33A) | Potency (CASKI) | Potency (Es-2) | Potency (Hek293T) | Potency (JEG-3) | Potency (OV90) | Potency (PA-1) | Potency (SKOV3) | Potency (Tov-21-G) | Potency (Tov112D)

O=S(=O)(O)c1ccc2nc(-c3ccccc3)[nH]c2c1
inactive: Potency (UISO) | Potency (CAOV3) | Potency (CASKI) | Potency (Es-2) | Potency (HeLa) | Potency (Hek293T) | Potency (JEG-3) | Potency (OV90) | Potency (PA-1) | Potency (SKOV3) | Potency (Tov-21-G) | Potency (Tov112D) | activity, negative = cell killing [1, 3] -3.28% | activity, negative = cell killing [1, 4] -9.15% | activity, negative = cell killing [1, 6] -23.9% | Potency (astro)

CC(C)(C)C1CCC(CC2=C(O)c3ccccc3C(=O)C2=O)CC1 (stereo not drawn)
inactive: Potency (WaGa) | Potency (C33A) | Potency (CAOV3) | Potency (CASKI) | Potency (Es-2) | Potency (HeLa) | Potency (Hek293T) | Potency (JEG-3) | Potency (PA-1) | Potency (Tov-21-G) | Potency (Tov112D)

CCCCN(CCN(CCCC)C(=O)N1CCOCC1)C(=O)N1CCOCC1
inactive: Potency (WaGa) | Potency (C33A) | Potency (CAOV3) | Potency (CASKI) | Potency (Es-2) | Potency (HeLa) | Potency (Hek293T) | Potency (JEG-3) | Potency (OV90) | Potency (PA-1) | Potency (Tov-21-G) | Potency (Tov112D)

O=C(c1ccccc1)c1ccccc1
inactive: Potency (C33A) | Potency (CAOV3) | Potency (CASKI) | Potency (Es-2) | Potency (HeLa) | Potency (Hek293T) | Potency (JEG-3) | Potency (OV90) | Potency (PA-1) | Potency (SKOV3) | Potency (Tov-21-G) | Potency (Tov112D) | Potency (astro) | max response [2] -0.979% and 2.4%

O=C1NCCN1CCN1CCC(c2cn(-c3ccc(F)cc3)c3ccc(Cl)cc23)CC1
active: Potency (WaGa) 10.6 µM | Potency (C33A) 20 µM | Potency (CASKI) 35.5 µM | Potency (Hek293T) 31.6 µM | Potency (SKOV3) 28.2 µM | Potency (astro) 17.8 µM

Oc1ccc(CCNCCCCCCNCCc2ccccc2)cc1O
active: Potency (WaGa) 10.6 µM | Potency ([1]; tumour line A) 17.8 µM
inactive: Potency (Es-2) | Potency (HeLa) | Potency (Hek293T) | Potency (JEG-3) | activity, negative = cell killing [1, 3] -20.6% | Potency (astro)

CC(COc1ccccc1)NN (stereo not drawn)
inactive: Potency (C33A) | Potency (CAOV3) | Potency (CASKI) | Potency (Es-2) | Potency (HeLa) | Potency (Hek293T) | Potency (JEG-3) | Potency (OV90) | Potency (PA-1) | Potency (SKOV3) | Potency (Tov-21-G) | Potency (Tov112D) | activity, negative = cell killing [1, 3] -5.24% | activity, negative = cell killing [1, 4] 14.4% | activity, negative = cell killing [1, 5] -26.7% | activity, negative = cell killing [1, 6] 4.61% | Potency (astro)

Cc1nc(N)nc(N)c1-c1ccc(Cl)c(Cl)c1
active: Potency (C33A) 0.447 µM | Potency (CASKI) 1.41 µM | Potency (Es-2) 1 µM | Potency (HeLa) 11.2 µM | Potency (Hek293T) 1.58 µM | Potency (JEG-3) 11.2 µM | Potency (OV90) 0.891 µM | Potency (PA-1) 3.16 µM | Potency (Tov-21-G) 0.794 µM | Potency (Tov112D) 3.55 µM
inactive: Potency (CAOV3) | Potency (SKOV3)

O=C(O)c1ccccc1Nc1cc(Cl)ccc1C(=O)O
inactive: Potency (WaGa) | Potency (C33A) | Potency (CAOV3) | Potency (CASKI) | Potency (Es-2) | Potency (HeLa) | Potency (Hek293T) | Potency (JEG-3) | Potency (PA-1) | Potency (SKOV3) | Potency (Tov-21-G) | Potency (Tov112D) | activity, negative = cell killing [1, 3] -6.14% | activity, negative = cell killing [1, 4] -11.1% | activity, negative = cell killing [1, 5] -27.3% | activity, negative = cell killing [1, 6] 1.8% | Potency (astro)
